Source: PubChem BioAssay (NCATS)
Values joined by “and” are separate entries in the source; they are usually repeats but may differ in a detail not shown here. Equal values may be shown once. Results filed as inconclusive are left out. Active and inactive are the calls of the source. Unless noted, calls follow the shape of the dose curve; as a rule, active = well fitted curve in either direction with a large enough effect (not every such curve was filed as active); inconclusive = small, poorly fitted or top-dose-only effect, or another doubt; inactive = flat fitted curve, though single readings scatter.

Key:
[1] = AP1 Signaling Pathway (AID 357); details: ME-180 AP-1-bla reporter, EGF-induced, beta-lactamase ratio, 5 h;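 also: ME-180 reporter cells stimulated with EGF at its EC50 level; % is scaled to controls: 0 for no effect and ±100 for the full control effect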
Outline: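 Modulation of EGF-driven AP-1 transcription was assessed with a beta-lactamase reporter in ME-180 cells. Compound and EC50 EGF were co-incubated 5 hours at 37 °C before 2.5-hour CCF4 loading at room temperature and dual-emission reading.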

[2] = target: Cytochrome P450 1A2 (Homo sapiens) (UniProt P05177); test: p450-cyp1a2 (AID 410; calls by dose curve; also: potency is read from the fitted curve at half-maximal effect;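 as to activity change, negative = inhibition: -100% = full effect of reference inhibitor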); details: recombinant CYP1A2, luciferin-ME demethylation, luminescence; series mostly up to 57 µM
Chain of Cytochrome P450 1A2 (Homo sapiens) (P05177 whole entry, looked up): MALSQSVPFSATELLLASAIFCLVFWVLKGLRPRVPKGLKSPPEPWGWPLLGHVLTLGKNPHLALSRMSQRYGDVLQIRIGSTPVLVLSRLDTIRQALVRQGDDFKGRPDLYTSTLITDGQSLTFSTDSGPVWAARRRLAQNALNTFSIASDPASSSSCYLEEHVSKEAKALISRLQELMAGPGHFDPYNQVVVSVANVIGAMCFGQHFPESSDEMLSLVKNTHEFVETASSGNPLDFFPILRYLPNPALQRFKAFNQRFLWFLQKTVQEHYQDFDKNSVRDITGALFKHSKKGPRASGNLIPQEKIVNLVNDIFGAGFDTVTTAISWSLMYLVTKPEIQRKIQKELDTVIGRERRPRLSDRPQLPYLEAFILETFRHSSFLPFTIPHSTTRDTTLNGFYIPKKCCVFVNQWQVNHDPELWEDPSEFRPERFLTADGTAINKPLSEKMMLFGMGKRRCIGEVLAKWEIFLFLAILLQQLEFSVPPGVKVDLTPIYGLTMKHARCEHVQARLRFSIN
Outline: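 Luminescent readout of luciferin formed from Luciferin-ME by human CYP1A2; data normalized against complete inhibition by 57 uM furafylline. Enzyme 20nM, substrate 100uM at Km, 100mM KPO4 buffer, 60 min reaction at room temperature.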

[3] = Stat Signaling Pathway (AID 446); details: ME-180 SIE beta-lactamase reporter, IL-6 stimulated, 5 h; series mostly up to 17.2 µM;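 also: ME-180 cervical cancer cells given 40 pM IL-6 alongside compound; SIE-controlled beta-lactamase reporter measured as 460/530 nm FRET emission ratio; % is scaled to controls: 0 for no effect and ±100 for the full control effect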
Outline: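 Screening format detects activators and inhibitors alike: ME-180 SIE-bla cells stimulated at 40 pM IL-6 for 5 hrs with compound, then dual-emission beta-lactamase read at 405 nm excitation.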

[4] = target: Glucocorticoid receptor (Homo sapiens) (UniProt P04150); test: GR-GFP Redistribution (AID 450;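 active = compounds whose dose series gives a full or clear partial fitted curve of increased nuclear translocation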; also: potency is read from the fitted curve at half-maximal effect); details: U2OS GR-GFP nuclear translocation, laser cytometry, 2 h
Chain of Glucocorticoid receptor (Homo sapiens) (P04150 whole entry, looked up, the tested form may be a part): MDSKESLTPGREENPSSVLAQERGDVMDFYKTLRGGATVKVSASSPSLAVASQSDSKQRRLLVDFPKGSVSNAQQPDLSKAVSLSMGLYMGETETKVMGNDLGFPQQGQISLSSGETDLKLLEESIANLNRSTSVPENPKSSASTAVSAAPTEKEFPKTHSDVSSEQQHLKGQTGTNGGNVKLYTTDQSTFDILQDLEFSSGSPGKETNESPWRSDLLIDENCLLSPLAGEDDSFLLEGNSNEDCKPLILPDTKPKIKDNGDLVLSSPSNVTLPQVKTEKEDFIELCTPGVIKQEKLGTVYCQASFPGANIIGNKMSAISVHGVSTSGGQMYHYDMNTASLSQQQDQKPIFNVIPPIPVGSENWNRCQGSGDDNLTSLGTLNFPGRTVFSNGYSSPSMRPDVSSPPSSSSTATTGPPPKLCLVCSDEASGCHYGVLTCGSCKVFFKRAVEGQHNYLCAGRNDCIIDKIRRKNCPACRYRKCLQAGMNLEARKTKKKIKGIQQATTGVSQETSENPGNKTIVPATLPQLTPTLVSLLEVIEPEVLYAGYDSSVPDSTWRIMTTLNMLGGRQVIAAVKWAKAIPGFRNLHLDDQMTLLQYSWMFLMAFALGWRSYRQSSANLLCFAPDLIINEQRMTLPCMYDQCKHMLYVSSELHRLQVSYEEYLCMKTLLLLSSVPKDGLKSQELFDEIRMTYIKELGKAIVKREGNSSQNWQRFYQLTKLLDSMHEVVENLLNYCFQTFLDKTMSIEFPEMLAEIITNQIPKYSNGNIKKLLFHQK

[5] = target: Glucocorticoid receptor (Homo sapiens) (UniProt P04150); test: GR-EFC Redistribution (AID 451; calls by dose curve; also: potency is read from the fitted curve at half-maximal effect); details: CHO-K1 GR-EFC translocation, beta-gal luminescence, 2 h
Outline: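 CHO-K1 cells expressing nuclear EA and GR-ED fragments of b-gal; compounds titrated up to 46 uM final, 2 h at 37 C. GR nuclear translocation read as complemented b-gal luminescence after 1 h RT detection.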

[6] = target: Mitogen-activated protein kinase 10 (Mus musculus) (UniProt Q61831); test: JNK3 AlphaScreen Assay (AID 530); details: JNK3 lysate, c-Jun phosphorylation; series mostly up to 57.1 µM;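 also: kinase came from lysate of stimulated human HepG2 cells; signal reports phosphorylation of biotinylated GST-cJun 1-79 at Ser73 with 10 µM ATP; % is scaled to controls: 0 for no effect and ±100 for the full control effect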
Outline: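 Pre-activated (IL-1β/TNFα) JNK3 in HepG2 lysates phosphorylates biotin-GST-cJun(1-79), 10 uM ATP; anti-phospho-cJun(Ser73) AlphaScreen read at room temperature, pH 7.6 Tris buffer. Compounds pre-incubated 15 min as titrations.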

[7] = NFAT Signaling Pathway (AID 444); details: Jurkat NFAT-bla M1, carbachol, beta-lactamase ratio, 5 h;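 also: carbachol stimulus at about its EC50 of 1 µM final; % is scaled to controls: 0 for no effect and ±100 for the full control effect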
Outline: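 Jurkat cells with NFAT-driven β-lactamase reporter and co-expressed M1 receptor, stimulated with carbachol (final 1 uM, ~EC50), compound titration, 5 h at 37 °C. CCF4 loaded 1 h at RT; 460/530 nm ratio gave %activity and AC50.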

[8] = Cell Viability - BJ (AID 421; calls by dose curve;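 also: potency is read from the fitted curve at half-maximal effect; cells exposed to compound for 40 hours at 37 °C before readout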); details: BJ fibroblast viability, qHTS
Outline: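 Cytotoxicity in human BJ foreskin fibroblasts is scored as loss of cellular ATP after a 40-hour exposure, measured by luciferase luminescence. Controls are DMSO and 100 uM tamoxifen.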

[9] = Cell Viability - Jurkat (AID 426;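 active = dose-dependent loss of cell ATP signal giving a full or clear fitted curve, ranked by lower potency value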; also: potency is read from the fitted curve at half-maximal effect); details: qHTS
Outline: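 qHTS, 1536-well; Jurkat E6-1, 5000 cells/well, complete medium; cpd 40 hr, 37 °C; CellTiter-Glo 20 min RT; luminescence. AC50 by Hill fit.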

[10] = Cell Viability - Hek293 (AID 427;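 active = compounds whose dose-response curve shows a full or clear partial loss of cell viability, called from curve shape rather than a numeric limit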;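 also: potency is read from the fitted curve at half-maximal effect; cells exposed to compound for 40 hours at 37 °C before reading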); details: qHTS
Outline: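 qHTS, human embryonic kidney (adenovirus-transformed) cells; 40 hr cpd, 37 °C; CellTiter-Glo ATP luminescence. Norm: DMSO = 0, 100 uM tamoxifen = 100% inhibition. Hill-fit AC50.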

[11] = Cell Viability - HepG2 (AID 433; calls by dose curve;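 also: potency is read from the fitted curve at half-maximal effect; potency for ATP loss meaning cytotoxicity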); details: qHTS
Outline: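 In this qHTS format, a 40 h, 37 °C compound incubation of HepG2 cells in complete medium precedes a 20 min CellTiter-Glo step at room temperature. Tamoxifen and doxorubicin serve as positive controls; Hill-equation fits yield AC50.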

[12] = Cell Viability - MRC5 (AID 434; calls by dose curve;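 also: potency is read from the fitted curve at half-maximal effect; potency reflects cytotoxicity seen as loss of intracellular ATP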); details: MRC5 lung fibroblast viability, qHTS
Outline: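 MRC5 normal human lung fibroblasts, 1500 cells/well, exposed to compound for 40 hr at 37 C. Cellular ATP was read by CellTiter-Glo luminescence; data normalized to DMSO and 100 uM tamoxifen, with AC50 from Hill fits.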

[13] = Cell Viability - SK-N-SH (AID 435; calls by dose curve;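 also: potency is read from the fitted curve at half-maximal effect; compound exposure lasted 40 h at 37 °C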); details: SK-N-SH neuroblastoma cell viability qHTS
Outline: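 Human neuroblastoma line, 40 h exposure at 37 °C, ATP quantified via luciferase luminescence; DMSO and 100 uM tamoxifen define 0 and 100% inhibition for AC50 fitting.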

[14] = Cell Viability - N2a (AID 540; active = well fitted curve in the direction sought with a large enough effect; an effect the other way counts as inactive or inconclusive;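 also: plate controls were DMSO alone for no effect and tamoxifen control for full effect; nearly all actives have a fitted effect of over 45% in size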); details: N2a mouse neuroblastoma cell viability; series mostly up to 92.2 µM
Outline: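 Luminescent ATP signal (CellTiter-Glo, 20 min at room temperature) served as the viability read-out after N2a cells were treated with compounds for 40 hours at 37 °C. Concentration-response data were fitted to the Hill equation for AC50.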

[15] = Cell Viability - NIH 3T3 (AID 541; active = well fitted curve in the direction sought with a large enough effect; an effect the other way counts as inactive or inconclusive;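 also: plate controls were DMSO alone for no effect and tamoxifen positive control for full effect; nearly all actives have a fitted effect of over 25% in size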); details: NIH 3T3 cell viability, qHTS; activity change, negative = cytotoxicity: at 92.2 µM (top of the series)
Outline: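 Luminescent ATP signal (CellTiter-Glo) served as the viability read-out after NIH 3T3 cells were exposed to compounds over a concentration range for 40 hr at 37 °C. Hill-equation modelling of concentration-response data gave AC50.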

[16] = Cell Viability - HUV-EC-C (AID 542; active = well fitted curve in the direction sought with a large enough effect; an effect the other way counts as inactive or inconclusive; also: % is scaled to controls: 0 for no effect and ±100 for the full control effect; nearly all actives have a fitted effect of over 35% in size); details: HUV-EC-C endothelial cell viability, qHTS; series mostly up to 92.2 µM
Outline: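 qHTS cytotoxicity: HUV-EC-C, 1000 cells/well, 5 hr settle, compound 40 hr 37 °C, CellTiter-Glo, luminescence. AC50 via Hill equation.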

[17] = Cell Viability - SH-SY5Y (AID 544; active = well fitted curve in the direction sought with a large enough effect; an effect the other way counts as inactive or inconclusive;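 also: 0% = DMSO alone and -100% = 100 µM tamoxifen; nearly all actives have a fitted effect of over 55% in size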); details: SH-SY5Y neuroblastoma cell viability; series mostly up to 92.2 µM
Outline: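 Luminescent ATP read-out (CellTiter-Glo) measures loss of viable SH-SY5Y neuroblastoma cells after 40 hr compound exposure at 37 °C. AC50 values derive from standard Hill modelling of qHTS concentration-response data.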

[18] = Cell Viability - Renal Proximal Tubule (AID 545; active = well fitted curve in the direction sought with a large enough effect; an effect the other way counts as inactive or inconclusive;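 also: 0% = DMSO only and -100% = 100 µM tamoxifen; nearly all actives have a fitted effect of over 40% in size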); details: renal proximal tubule cells viability, primary cells of rat origin; activity change, negative = cytotoxicity: at 91.7 µM (top of the series)
Outline: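 In this qHTS format, normal rat kidney-derived proximal tubule cells in complete culture medium receive compound titrations, then sit 40 hours at 37 °C before luciferase-based ATP quantitation; potency is reported as AC50 from concentration-response curves.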

Cc1nc2ccccn2c(=O)c1CCN1CCC(C(=O)c2ccc(F)cc2)CC1
inactive: activity change, negative = inhibition ([1]; at 17.2 µM (top of the series)) -5.86% | activity change, negative = inhibition ([1]; at 38 µM (top of the series)) 5.6% | Potency [2] | outcome [3] | Potency [4] > 46 µM and > 20.6 µM | Potency [5] > 46 µM

C[C@H](CS)C(=O)N1CCC[C@H]1C(=O)O
inactive: activity change, negative = inhibition ([1]; at 17.2 µM (top of the series)) -1.77% | activity change, negative = inhibition ([1]; at 38 µM (top of the series)) 3.53% | Potency [2] | outcome [3] | Potency [6]

Brc1c(NC2=NCCN2)ccc2nccnc12
inactive: activity change, negative = inhibition ([1]; at 17.2 µM (top of the series)) -0.374% | activity change, negative = inhibition ([1]; at 38 µM (top of the series)) 6.19% | Potency [2] | outcome [3] | Potency [4] > 46 µM and > 20.6 µM | Potency [5] > 46 µM | Potency [6]

CCOC(=O)C1=C(C)NC(C)=C(C(=O)OC)C1c1cccc([N+](=O)[O-])c1 (stereo unspecified)
inactive: activity change, negative = inhibition ([1]; at 17.2 µM (top of the series)) -25.4%

CC(=O)Nc1nnc(S(N)(=O)=O)s1
inactive: activity change, negative = inhibition ([1]; at 17.2 µM (top of the series)) 2.87% | activity change, negative = inhibition ([1]; at 38 µM (top of the series)) 2.53% | Potency [2] | outcome [3] | Potency [4] > 46 µM and > 20.6 µM | Potency [5] > 46 µM and > 20.6 µM | Potency [6]

Cc1nc2sccn2c(=O)c1CCN1CCC(=C(c2ccc(F)cc2)c2ccc(F)cc2)CC1
inactive: activity change, negative = inhibition ([1]; at 17.2 µM (top of the series)) -9.89% | activity change, negative = inhibition ([1]; at 38 µM (top of the series)) -17.2% | Potency [2] | outcome [3] | Potency [4] > 46 µM and > 20.6 µM | Potency [5] > 46 µM | Potency [6]

O=C(CCNNC(=O)c1ccncc1)NCc1ccccc1
active: Potency [2] 31.6 µM and 12.6 µM
inactive: activity change, negative = inhibition ([1]; at 17.2 µM (top of the series)) -5.47% and 0.412% | activity change, negative = inhibition ([1]; at 38 µM (top of the series)) 1.11% | activity change, negative = inhibition ([7]; at 17.2 µM (top of the series)) -23.8% and -5.87% | activity change, negative = inhibition ([7]; at 38 µM (top of the series)) 4.78% | outcome [3] | Potency [4] > 46 µM and > 20.6 µM | Potency [5] > 46 µM and > 20.6 µM | Potency [6]

c1cnc(N2CCN(Cc3ccc4c(c3)OCO4)CC2)nc1
active: Potency [2] 6.31 µM and 3.16 µM and 2 µM
inactive: activity change, negative = inhibition ([1]; at 17.2 µM (top of the series)) -7.76% | activity change, negative = inhibition ([1]; at 38 µM (top of the series)) 13.9% | outcome [3] | Potency [4] > 46 µM and > 20.6 µM | Potency [5] > 46 µM and > 20.6 µM | Potency [6]

O=C(O)CN(CCN(CC(=O)O)CC(=O)O)CCN(CC(=O)O)CC(=O)O
inactive: activity change, negative = inhibition ([1]; at 17.2 µM (top of the series)) -3.91% | activity change, negative = inhibition ([1]; at 38 µM (top of the series)) 10% | Potency [2] | outcome [3] | Potency [4] > 46 µM and > 20.6 µM | Potency [5] > 46 µM and > 20.6 µM | Potency [6]

COc1cc(Cc2cnc(N)nc2N)cc(OC)c1OC
inactive: activity change, negative = inhibition ([1]; at 17.2 µM (top of the series)) 1.37% | activity change, negative = inhibition ([1]; at 38 µM (top of the series)) -4.63% | Potency [8] > 92 µM | Potency [9] > 92 µM | Potency [10] > 92 µM | Potency [11] > 92 µM | Potency [12] > 92 µM | Potency [13] > 92 µM | activity change, negative = inhibition ([7]; at 17.2 µM (top of the series)) -13.2% | activity change, negative = inhibition ([7]; at 38 µM (top of the series)) -9.42% | outcome [3] | Potency [6] | outcome [14] | activity change, negative = cytotoxicity [15] -10.3% | Potency [16] | Potency [17] | activity change, negative = cytotoxicity [18] -5.57%

CC[N+](C)(C)c1cccc(O)c1
inactive: activity change, negative = inhibition ([1]; at 17.2 µM (top of the series)) 1.89% and 0.722% | activity change, negative = inhibition ([1]; at 38 µM (top of the series)) 2.69% | Potency [2] | outcome [3] | Potency [6]

CC(=O)Oc1cc(C(C)C)c(OCCN(C)C)cc1C
inactive: activity change, negative = inhibition ([1]; at 17.2 µM (top of the series)) 7.18% | activity change, negative = inhibition ([1]; at 38 µM (top of the series)) 22.7% | outcome [3] | Potency [4] > 46 µM and > 20.6 µM | Potency [5] > 46 µM and > 20.6 µM | Potency [6]
active: Potency [2] 7.94 µM and 3.16 µM

CN(C)C(=O)Oc1cccc([N+](C)(C)C)c1
inactive: activity change, negative = inhibition ([1]; at 17.2 µM (top of the series)) 6.9% and 1.34% and 7.06% | activity change, negative = inhibition ([1]; at 38 µM (top of the series)) -1.33% | Potency [2] | activity change, negative = inhibition ([7]; at 17.2 µM (top of the series)) -14.6% and 15.5% and 0.313% | activity change, negative = inhibition ([7]; at 38 µM (top of the series)) 13% | outcome [3] | Potency [4] > 46 µM and > 20.6 µM | Potency [5] > 46 µM and > 20.6 µM | Potency [6]

CN(C)CC/C=C1\c2ccccc2COc2ccccc21
inactive: activity change, negative = inhibition ([1]; at 17.2 µM (top of the series)) 22.2% | activity change, negative = inhibition ([1]; at 38 µM (top of the series)) 23.8% | outcome [3] | Potency [4] > 46 µM and > 20.6 µM | Potency [5] > 46 µM and > 20.6 µM | Potency [6]
active: Potency [2] 12.6 µM and 5.01 µM and 15.8 µM | activity change, negative = inhibition ([7]; at 17.2 µM (top of the series)) -44.9%

C#CCN(C)CCCOc1ccc(Cl)cc1Cl
inactive: activity change, negative = inhibition ([1]; at 17.2 µM (top of the series)) -12.7% | activity change, negative = inhibition ([1]; at 38 µM (top of the series)) -0.876% | outcome [3] | Potency [4] > 46 µM and > 20.6 µM | Potency [5] > 46 µM and > 20.6 µM | Potency [6]
active: Potency [2] 631 nM and 158 nM

Cc1ccc(Cl)c(Nc2ccccc2C(=O)O)c1Cl
inactive: activity change, negative = inhibition ([1]; at 17.2 µM (top of the series)) -18.4% | activity change, negative = inhibition ([1]; at 38 µM (top of the series)) -15.5% | Potency [2] | outcome [3] | Potency [4] > 46 µM and > 20.6 µM | Potency [5] > 46 µM and > 20.6 µM | Potency [6]
